CRFBP-R2 agonist: agonists of CRF-BP/CRF-R2 complex, primary screen, cell-based, HEK293, calcium dye fluorescence, uHTS | CRF-binding protein / CRF receptor 2 complex (human) | calcium dye fluorescence (FLIPR); percent of saturating CRF peptide response | activation, % at 13.2 µM | 0.46% of 350,000 active;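 active means activation of at least 50%, plus an integration ratio under a set limit after plate pattern correction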;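 further: plate controls were neutral control wells without compound for no effect and CRF at EC100 for full effect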
ABCB6 inh 2: ABCB6 transporter inhibitors, primary screen, K562-ABCB6 cells, flow cytometry, MLPCN library; fluorescence ratio to DMSO, % at 10 µM; K562-ABCB6 porphyrin accumulation, 1 h; hits give low values; 0.19% of 360,000 active;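 active means fluorescence ratio to DMSO below 75%, the collection mean minus 3 SD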;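 further: signal is porphyrin accumulated inside mitochondria; 100% equals median channel fluorescence of DMSO control wells; lower ratio means ABCB6 inhibition with less porphyrin fluorescence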
MEKK3 PB1 HTS: modulators of MEKK3-MEK5 PB1 binding, primary screen, biochemical, wildtype MEKK3, multiplex bead flow cytometry, Alexa488-MEK5. Mitogen-activated protein kinase kinase kinase 3 (Homo sapiens), Q99759. bead-based flow cytometry, Alexa488-MEK5 binding to MEKK3; actives lie on both sides; 0 = blocked by unlabeled MEK5, 100 = vehicle. binding response (% of control), % at 10 µM. 1.4% of 290,000 active;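 active means binding response more than 3 SD above or below the average of its plate-row segment, actives on both sides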;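 further: Alexa488 bead fluorescence after subtracting the streptavidin-only scavenger bead signal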
Target sequence (Q99759 whole entry, looked up): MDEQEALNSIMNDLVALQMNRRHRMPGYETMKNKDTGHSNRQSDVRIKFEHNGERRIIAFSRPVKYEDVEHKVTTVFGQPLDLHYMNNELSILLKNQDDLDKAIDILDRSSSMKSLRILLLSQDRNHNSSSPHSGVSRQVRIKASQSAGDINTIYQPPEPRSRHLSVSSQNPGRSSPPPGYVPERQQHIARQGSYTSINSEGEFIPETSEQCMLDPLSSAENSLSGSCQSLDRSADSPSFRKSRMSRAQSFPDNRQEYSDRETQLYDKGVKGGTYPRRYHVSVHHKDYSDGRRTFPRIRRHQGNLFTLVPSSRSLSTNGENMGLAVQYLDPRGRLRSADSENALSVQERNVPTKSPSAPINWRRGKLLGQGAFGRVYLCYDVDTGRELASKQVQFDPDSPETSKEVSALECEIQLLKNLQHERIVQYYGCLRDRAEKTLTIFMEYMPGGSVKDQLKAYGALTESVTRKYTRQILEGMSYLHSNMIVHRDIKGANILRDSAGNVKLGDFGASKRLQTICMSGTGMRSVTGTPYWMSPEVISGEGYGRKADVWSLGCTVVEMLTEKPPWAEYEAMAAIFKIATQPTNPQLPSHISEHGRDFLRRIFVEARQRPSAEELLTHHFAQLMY
CRFR2-BP antag: antagonists of CRF-BP/CRF-R2 complex, primary screen, cell-based, HEK293, calcium dye fluorescence, uHTS | CRF-induced calcium fluorescence | inhibition, % at 11.8 µM | 0.59% of 350,000 active;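 active means inhibition of the ligand-induced calcium signal above about 50% at the single tested concentration, limit read from the data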
MEKK2wt PB1 HTS: modulators of MEK5 binding to wildtype MEKK2, primary screen, biochemical, multiplex bead flow cytometry, Alexa488-MEK5. Mitogen-activated protein kinase kinase kinase 2 (Homo sapiens), Q9Y2U5. Alexa488-MEK5 binding to MEKK2 WT; actives lie on both sides. binding response (% of control), % at 10 µM. 1.1% of 290,000 active. AID 1531, 2009; in the data active means binding response below about 67% or above about 130%
MEKK2mut PB1 HTS: MEK5 binding signal on mutant MEKK2 PB1, primary screen, biochemical, multiplex bead flow cytometry, Alexa488-MEK5; Alexa488-MEK5 binding to MEKK2 mutant; percent response, % at 10 µM; 0.35% of 290,000 active; AID 1530, 2009; in the data active means percent response above about 24%, passing the limit was not always enough
Numbers without * were called inactive; [ ] = remark or other dose. A selection: hits, their analogues and other compounds. The true share with any hit is near 2.9%.

`O=C(CSc1ncn[nH]1)c1ccc2c(c1)OCO2` gave CRFBP-R2 agonist -1, ABCB6 inh 2 95, MEKK3 PB1 HTS 102, CRFR2-BP antag 29, MEKK2wt PB1 HTS 104 and MEKK2mut PB1 HTS 7.
CC(C)NC(=O)N(C)C[C@H]1OCc2cnnn2CCCC(=O)N([C@H](C)CO)C[C@H]1C was read as CRFBP-R2 agonist 53*, ABCB6 inh 2 99 and CRFR2-BP antag -15.
C=CCN1C=CC(=C/C=C(/C#N)C(=O)OCC)C=C1 was read as CRFBP-R2 agonist 71*, ABCB6 inh 2 87, MEKK3 PB1 HTS 89, CRFR2-BP antag -35, MEKK2wt PB1 HTS 100 and MEKK2mut PB1 HTS 3.
Screening O=C(O)c1cccc(-c2ccc(/C=c3/sc4nc5ccccc5n4c3=O)o2)c1 returned CRFBP-R2 agonist 69*, ABCB6 inh 2 120, MEKK3 PB1 HTS 102, CRFR2-BP antag -55, MEKK2wt PB1 HTS 92 and MEKK2mut PB1 HTS -2.
Screening CC(=O)c1ccc(NC(=O)CCc2nnc3ccc(N4CCC5(CC4)OCCO5)nn23)cc1 returned CRFBP-R2 agonist 1, ABCB6 inh 2 97, MEKK3 PB1 HTS 102, CRFR2-BP antag 65*, MEKK2wt PB1 HTS 98 and MEKK2mut PB1 HTS 0.
O=S1(=O)CCOCCN1Cc1ccc(Cl)cc1Cl was read as MEKK3 PB1 HTS 99, MEKK2wt PB1 HTS 97 and MEKK2mut PB1 HTS -2.
For CCOc1ccc(NC(=O)CCCN2C(=O)C(c3ccccc3)Oc3cccnc32)cc1 (stereo not drawn) the results were CRFBP-R2 agonist -1, ABCB6 inh 2 97, MEKK3 PB1 HTS 102, CRFR2-BP antag 57*, MEKK2wt PB1 HTS 95 and MEKK2mut PB1 HTS 0.
`COc1ccc(C(=O)c2cc([N+](=O)[O-])ccc2N2CCCC2)cc1` gave CRFBP-R2 agonist -7, ABCB6 inh 2 99, MEKK3 PB1 HTS 132*, CRFR2-BP antag 24, MEKK2wt PB1 HTS 106 and MEKK2mut PB1 HTS 1.
CCS(=O)(=O)Nc1cccc(C2=NN(S(=O)(=O)CC)C(c3cccs3)C2)c1 (stereo not drawn) was read as CRFBP-R2 agonist 3, ABCB6 inh 2 94, MEKK3 PB1 HTS 17*[inhibitor], CRFR2-BP antag 14 and MEKK2mut PB1 HTS 32*.
For CN1CCc2c(sc3c2C(=O)NC(c2cccs2)N3)C1 (stereo not drawn) the results were CRFBP-R2 agonist 58*, ABCB6 inh 2 114, MEKK3 PB1 HTS 103, CRFR2-BP antag -42, MEKK2wt PB1 HTS 104 and MEKK2mut PB1 HTS 7.
`O=C(NNC(=S)NC(=O)c1sc2ccccc2c1Cl)c1ccc(Cl)cc1` gave CRFBP-R2 agonist 210*, ABCB6 inh 2 92, MEKK3 PB1 HTS 80, CRFR2-BP antag -222, MEKK2wt PB1 HTS 85 and MEKK2mut PB1 HTS -6.
Screening O=C(O)c1cc(C(=O)O)cc(-c2ccc(/C=c3/sc4nc5ccccc5n4c3=O)o2)c1 returned CRFBP-R2 agonist 26, MEKK3 PB1 HTS 71*[inhibitor], CRFR2-BP antag -62, MEKK2wt PB1 HTS 61*[inhibitor] and MEKK2mut PB1 HTS -37.
O=C1/C(=C\c2ccco2)SC(=S)N1c1ccc(O)cc1 was read as CRFBP-R2 agonist -1, ABCB6 inh 2 101, MEKK3 PB1 HTS 96, CRFR2-BP antag -1, MEKK2wt PB1 HTS 91 and MEKK2mut PB1 HTS -4.
`CCN(CC)CCN(C(=O)/C=C/c1cccs1)c1nc2ccc(C)cc2s1` gave CRFBP-R2 agonist 5, ABCB6 inh 2 93, MEKK3 PB1 HTS 105, CRFR2-BP antag -41, MEKK2wt PB1 HTS 160* and MEKK2mut PB1 HTS 17.
`CCOc1ccc(OCC(=O)OCC(=O)NCC2CCCO2)cc1` (stereo not drawn) gave CRFBP-R2 agonist 1, ABCB6 inh 2 100 and CRFR2-BP antag 2.
`Cc1sc2ncn(CC(=O)NCC(=O)N3CCN(c4ccccc4F)CC3)c(=O)c2c1C` gave CRFBP-R2 agonist -1, ABCB6 inh 2 94, MEKK3 PB1 HTS 98, CRFR2-BP antag -7, MEKK2wt PB1 HTS 98 and MEKK2mut PB1 HTS 3.
CCOc1ccc(/C=N/OCC(=O)NC(c2ccccc2)c2ccccc2)cc1 was read as CRFBP-R2 agonist 54*, ABCB6 inh 2 95, MEKK3 PB1 HTS 99, CRFR2-BP antag -142, MEKK2wt PB1 HTS 104 and MEKK2mut PB1 HTS 0.
`C#CCNC(=O)C1=C[C@@H](c2ccc(Br)cc2)[C@H](CCCO)[C@@H](OCC)O1` gave CRFBP-R2 agonist 0, ABCB6 inh 2 103, MEKK3 PB1 HTS 94, CRFR2-BP antag -1, MEKK2wt PB1 HTS 89 and MEKK2mut PB1 HTS 4.
`CC(C)c1ccc(CNc2ncccn2)cc1` gave CRFBP-R2 agonist 1, ABCB6 inh 2 97, MEKK3 PB1 HTS 103, CRFR2-BP antag -9, MEKK2wt PB1 HTS 135 and MEKK2mut PB1 HTS 13.
COc1ccc(/C=C/C(=O)NC(=S)Nc2ccc(S(=O)(=O)Nc3cc(OC)ncn3)cc2)cc1 was read as CRFBP-R2 agonist -2, ABCB6 inh 2 99, MEKK3 PB1 HTS 103, CRFR2-BP antag 58*, MEKK2wt PB1 HTS 104 and MEKK2mut PB1 HTS -2.
Screening O=C(CCCc1c[nH]c2ccccc12)NCc1cccs1 returned CRFBP-R2 agonist -1, ABCB6 inh 2 98, MEKK3 PB1 HTS 102, CRFR2-BP antag 10, MEKK2wt PB1 HTS 99 and MEKK2mut PB1 HTS -6.
Cc1noc(C)c1CSCC(=O)Nc1nc2ccc(S(C)(=O)=O)cc2s1 was read as CRFBP-R2 agonist 0, ABCB6 inh 2 95 and CRFR2-BP antag -9.
For CCCN1CNC(=S)N(Cc2ccccc2)C1 the results were CRFBP-R2 agonist -2, ABCB6 inh 2 110, MEKK3 PB1 HTS 98, CRFR2-BP antag 10, MEKK2wt PB1 HTS 98 and MEKK2mut PB1 HTS 0.
`COC(=O)Nc1cc([N+](=O)[O-])ccc1OC` gave CRFBP-R2 agonist 0, ABCB6 inh 2 99, MEKK3 PB1 HTS 100, CRFR2-BP antag 7, MEKK2wt PB1 HTS 105 and MEKK2mut PB1 HTS 0.
COc1ccc(C2=NOC(C(=O)NCc3cccnc3)C2)cc1 (stereo not drawn) was read as CRFBP-R2 agonist 0, ABCB6 inh 2 101, MEKK3 PB1 HTS 104, CRFR2-BP antag -2, MEKK2wt PB1 HTS 108 and MEKK2mut PB1 HTS 6.
c1ccc(C2(Cn3ccc4ccccc43)OCCO2)cc1 was read as CRFBP-R2 agonist -1, ABCB6 inh 2 119, MEKK3 PB1 HTS 95, CRFR2-BP antag -9, MEKK2wt PB1 HTS 12* and MEKK2mut PB1 HTS 3.
